The values that follow come from PubChem BioAssay AID449746 (Sanford-Burnham Center for Chemical Genomics, 2010).

About 680 (34%) of roughly 2,000 compounds were called active. No stated cut-off is given here; in the data, active means inhibition mostly above about 28% (no sharp cut-off); inactive means mostly below about 22%. Not all results are given here.

This assay in a line: PMA/ionomycin-induced NF-kB reporter inhibitors, 697 retest, confirmation, B-cell NF-kB inhibitor project, cell-based, luminescence, single concentration (AID 449746). The following applies: 697 B-cell NF-kB luciferase, 16 h, at 4 µM, stronger effect = higher value.
Take `Cc1ccc(NC(=O)c2cc([N+](=O)[O-])ccc2Cl)c(O)c1`: the inhibition (in general, the drop in the measured response relative to a control, in per cent) was 11.5% (inactive).

Consider `CCc1ccc2oc(-c3ccc(N)cc3)nc2c1`, for which the inhibition is -417% (inactive). Under `O=C(/C=C/c1ccc(OCc2c(F)cccc2Cl)cc1)N1CCOCC1` stands -278% (inactive); under `C[C@@H]1C[C@@H]2O[C@H]2/C=C\C=C\C(=O)Cc2c(Cl)c(O)cc(O)c2C(=O)O1`, 79.9% (active). The same measure for `COc1ccc(Nc2nc(-c3ccccc3)cs2)cc1`: -131% (inactive). Under `COc1cc(N=Cc2c(O)[nH]c3ccccc23)cc(OC)c1OC` stands 20.8% (inactive).

`Cn1nccc1C(=O)NC1CCCc2c1cnn2-c1ccc(F)cc1F` (configuration not stated): the inhibition is 105% (active). Take `Cc1ccc(OCc2nc3ccccc3n2C)cc1`: the inhibition was -216% (inactive). The same measure for `O=C(O)CCn1c(O)c(C=C2N=c3ccccc3=N2)sc1=S`: 58.5% (active).

Regarding `COc1ccc(/C=C2\SC(=S)N(CCC(=O)Nc3ccccn3)C2=O)cc1OC`, the inhibition is 10.2% (inactive). Turning to `COc1ccc(-c2csc(Nc3ccccn3)n2)cc1`, the inhibition was -117% (inactive). Turning to `CC[n+]1cc(C)ccc1/C=C/c1ccc(N(C)C)cc1`, the inhibition was 17.4% (inactive). Under `CC[C@]1(O)CC2CN(CCc3c([nH]c4ccccc34)[C@@](C(=O)OC)(c3cc4c(cc3OC)N(C=O)[C@H]3[C@@](O)(C(=O)OC)[C@H](OC(C)=O)[C@]5(CC)C=CCN6CC[C@]43[C@@H]65)C2)C1` (some centres not stated) stands -337% (inactive); under `Cc1cc(N=Nc2ccc3ccccc3c2)ccc1O`, -266% (inactive); under `Cc1ccc(C(=O)C[n+]2cc(-c3ccccc3)n3c2CCCCC3)cc1`, 11.4% (inactive).

Take `C=CCSc1nc(N)cc(=O)[nH]1`: the inhibition is -19.9% (inactive).

Turning to `Clc1ccc(Nc2ccc3ccccc3n2)cc1`, the inhibition is -340% (inactive). For the compound `COc1ccc(C(=O)NC2CCCc3c2cnn3-c2cccc(C)c2C)c(OC)n1` (configuration not stated), the inhibition was -397% (inactive).

In the case of `O=C(O)COc1ccc(-c2nccc(-c3cccs3)n2)cc1`, the inhibition is 55% (active). For the compound `Cn1c(=O)cc(SCC(=O)N2CCCC2)c2cc(Cl)ccc21`, the inhibition was 38.2% (active).

Turning to `COc1cccc(-c2nc3cc(C)ccc3o2)c1`, the inhibition was -299% (inactive). Under `CCN1/C(=C\c2ccc3ccccc3[n+]2CC)Sc2cc(C)ccc21` stands 68.5% (active); under `COc1ccc(CNC(=O)[C@@H]2CC=C[C@@H]3CCN(C4CC4)C(=O)[C@@H]32)cc1`, 6.95% (inactive); under `CCCNC(=O)c1ccc(N2CCC3(CC2)CC(c2cccc(Br)c2)=NO3)c(NC(=O)c2ccco2)c1`, 16.6% (inactive). Under `CCC(=O)Nc1ccc2nn(-c3ccc(F)cc3)nc2c1` stands -298% (inactive).
